Data on 18 compounds can be found in ChEMBL document CHEMBL3988442, “University of Dundee, Small-Polar-MMV Screening Library” (2021).

SMILES strings stand for the structures.

For experiment [1], the target named is T1, Aspartate--tRNA(Asp/Asn) ligase (Mycobacterium tuberculosis (strain ATCC 25618 / H37Rv)) (UniProt P9WFW3). Note: in the data most compounds retested in dose-response had high values.
T1 sequence (whole entry): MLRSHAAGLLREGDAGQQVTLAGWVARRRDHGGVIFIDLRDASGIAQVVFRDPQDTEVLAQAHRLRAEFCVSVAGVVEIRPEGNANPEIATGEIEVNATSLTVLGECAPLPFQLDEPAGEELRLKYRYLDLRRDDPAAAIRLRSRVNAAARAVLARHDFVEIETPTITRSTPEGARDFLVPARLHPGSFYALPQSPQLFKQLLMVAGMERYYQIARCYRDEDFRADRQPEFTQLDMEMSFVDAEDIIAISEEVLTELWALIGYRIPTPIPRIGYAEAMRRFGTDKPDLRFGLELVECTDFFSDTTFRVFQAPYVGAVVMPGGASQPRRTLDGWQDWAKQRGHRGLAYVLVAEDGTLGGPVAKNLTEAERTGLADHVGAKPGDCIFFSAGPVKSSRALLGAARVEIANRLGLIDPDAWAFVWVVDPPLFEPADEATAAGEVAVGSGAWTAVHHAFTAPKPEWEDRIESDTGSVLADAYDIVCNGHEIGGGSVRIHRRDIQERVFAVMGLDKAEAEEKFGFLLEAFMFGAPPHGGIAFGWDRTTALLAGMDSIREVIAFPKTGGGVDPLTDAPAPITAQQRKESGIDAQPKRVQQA
The experiment is described as follows: Assay for Asp RNA synthetase-1 from Mycobacterium tuberculosis. The format is functional. Details: scale not given: direction of the effect not stated beside the values. The settings on record: 30 µM.

For experiment [2], the target named is Shiga toxin 2 (Escherichia coli O157:H7) (UniProt P09385+P09386). The experiment is described as follows: E. coli 0.157:H7 Shiga Toxin SOP - stx2 screening assay. Further details: scale not given: direction of the effect not stated beside the values. The format is functional. The note with it: 30 µM.

Take `CO[C@@H]1CC[C@H]2[C@H]1OCCN2C(=O)COc1ccc(F)cc1`: the Percent Effect was -2.58% in experiment [1] and -2.38% in experiment [2].

Take `O=C(CCN1CCCN(c2nccs2)CC1)Nc1ccccc1`: the figures for the Percent Effect in experiment [1] and in experiment [2] were -1.81% and -52.2%, respectively.

Consider `Cc1nc(CN(C)C(=O)Nc2cnn(CC3CCCO3)c2)cs1` (stereo unspecified), for which the values for the Percent Effect in experiment [1] and in experiment [2] were 2.17% and -5.02%, respectively.

Turning to `COc1ccc2c(c1)OCC(CNC(=O)c1ccncc1)C2` (stereo unspecified), the Percent Effect in experiment [1] is -2.83%; in experiment [2] it was 17.7%.

In the case of `CC(NC(=O)CCc1cccs1)c1nnc2n1CCC2` (stereo unspecified), the Percent Effect is -0.379% in experiment [1] and 3.4% in experiment [2].

Take `CN(C)Cc1ccc(C2CCCCN2C(=O)c2cccc(CO)n2)cc1` (stereo unspecified): the Percent Effect in experiment [1] was -3.06%; in experiment [2] it was 0.431%.

Turning to `O=C(NCCn1ccnc1)NCC(c1ccco1)N1CCCCC1` (stereo unspecified), the Percent Effect is 1.79% in experiment [1] and 22.2% in experiment [2].

Consider `Cc1cc(C)n(C2CCCN(C(=O)CCCNc3ncccn3)C2)n1` (stereo unspecified), for which the values for the Percent Effect in experiment [1] and in experiment [2] were -5.54% and -43.3%, respectively.

Turning to `CCCN1CCN(C(=O)c2scnc2C)CC1`, the Percent Effect in experiment [1] is -0.389%; in experiment [2], 5.75%.

On to `COc1c(C2CCCN2C(=O)c2c[nH]c3ncccc23)c(C)nn1C` (stereo unspecified), for which the Percent Effect in experiment [1] is -1.25%; in experiment [2] it was -20.6%.

With `CCS(=O)(=O)Nc1ccc(C(=O)NCCCN2CCCC2)cc1`, the results for the Percent Effect in experiment [1] and in experiment [2] were 8.39% and -19%, respectively.

Turning to `N#Cc1ccccc1N1CCCN(C(=O)CCn2cccn2)CC1`, the Percent Effect in experiment [1] was -10.7%; in experiment [2] it was 3.42%.

On to `c1ccc(Cn2cc3c(n2)C(COCC2CC2)OCC3)nc1` (stereo unspecified), for which the Percent Effect in experiment [1] is 4.12%; in experiment [2], -12.1%.

`CCOc1ccc(N2CCCN=C2NC(=O)c2ccccc2C)cc1`: the values for the Percent Effect in experiment [1] and in experiment [2] were 4.31% and -57.5%, respectively.

As to `O=C(Cc1cccc(F)c1)NCCNCc1ccco1`, the figures for the Percent Effect in experiment [1] and in experiment [2] were 0.577% and 3.74%, respectively.

Consider `Cc1ccc2c(ccn2CCC(=O)NC[C@@H]2CCCN3CCCC[C@H]23)c1`, for which the Percent Effect in experiment [1] is -0.958%; in experiment [2], -5.27%.

Turning to `O=C(Nc1nccs1)N(CCO)Cc1ccsc1`, the Percent Effect is -2.48% in experiment [1] and -3.95% in experiment [2].

On to `CCN1C[C@H]2CCN(C(C)=O)CC[C@H]2S1(=O)=O`, for which the figures for the Percent Effect in experiment [1] and in experiment [2] were -0.319% and -50.9%, respectively.
